High-throughput results as filed in PubChem.
SRC2 inh – inhibits human steroid receptor coactivator 2; inhibition, % at 9 µM; HEK293 GAL4-SRC2 luciferase reporter, luminescence; AID 651957; Q15596; 0.17% of 370,000 active;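 active = inhibition above the mean inhibition of all tested compounds plus 3 SD, set per campaign, cut at about 52% in these data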
NR5A2 inv ag – NR5A2 inverse agonism in reporter assay; O00482; HEK293T StAR-luciferase reporter, LRH-1 transfected, 24 h; inhibition, % at 3.6 µM; 0.13% of 360,000 active;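 active = inhibition above the mean inhibition of all tested compounds plus 3 SD, cut at about 73% in these data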
NR2F2 inh – NR2F2 (human) inhibition, primary screen | P24468 | inhibition, % at 8.6 µM | HEK293T NGFI-A luciferase reporter, luminescence | 0.7% of 370,000 active;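 active = inhibition above a per-plate cutoff, mean inhibition of test wells between control levels plus 3 SD, cut at about 38% in these data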;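 also: cells cotransfected with COUP-TFII expression vector driving the NGFI-A reporter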
SRC1 inh – inhibitors of human steroid receptor coactivator 1 (SRC1). Q15788. HEK293 GAL4-SRC1 luciferase reporter, luminescence. inhibition, % at 3.6 µM. 0.12% of 360,000 active;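 active = inhibition above the campaign mean plus 3 SD, with each screening campaign given its own cutoff, cut at about 60% in these data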
Gli-Sufu block – Gli-Sufu pathway antagonism. inhibition, % at 5 µM. 0.74% of 340,000 active. AID 588413. Sufu-KO-LIGHT fibroblasts, Gli luciferase reporter luminescence;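 active = inhibition above about 55%, limit read from the data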
NCOA3 inh – inhibitors of human steroid receptor coactivator 3 (SRC3) | 0.17% of 360,000 active | HEK293 GAL4-SRC3 luciferase reporter, luminescence | Q9Y6Q9 | inhibition, % at 3.6 µM;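 active = inhibition above a per-campaign cutoff, the mean of all compounds plus 3 SD, cut at about 60% in these data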;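 also: higher means less SRC3-driven luciferase light from the GAL4 reporter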
Gli antag conf – Gli-SUFU antagonism confirmation, single concentration; shares compounds with Gli-Sufu block; Sufu-KO-LIGHT cells, Gli luciferase reporter, luminescence; inhibition, % at 5 µM; 40% of 2,500 active;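 active = mean inhibition at 5 µM reaching about 45%, limit read from the data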
SufuKO cytotox – cytotoxic in Gli-SUFU antagonist counter-screen | shares compounds with Gli-Sufu block | Sufu-KO-LIGHT cells cytotoxicity, ATP luminescence | cytotoxicity, % at 5 µM | 32% of 2,500 active | AID 651994;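 active = mean cytotoxicity at 5 µM above about 25%, limit read from the data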;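 also: cells exposed to compound overnight for roughly 16 to 18 hours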
Wnt3a cs – Wnt3a reporter inhibition counter-screen; Wnt-LIGHT cells, Wnt3a-driven luciferase reporter, luminescence; shares compounds with Gli-Sufu block; 20% of 2,500 active; AID 651995; inhibition, % at 6.25 µM;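 active = mean inhibition above about 25%, limit read from the data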
Of the large screens only hits and unclear results are named; the others gave an inactive call (follow-up assays come after a bar, where shown). Most compounds without a hit are left out; they make up all but 1.3% or so of the library.

COc1ccc(NC(=O)C2CCN(S(=O)(=O)c3ccc(N4CCCC4=O)cc3)CC2)cc1OC	none | Gli antag conf inactive | SufuKO cytotox inactive | Wnt3a cs inactive
CCC(=NCc1ccco1)c1c(C(F)(F)F)[nH]n(-c2nc3ccccc3s2)c1=O	none
O=C(CN1C(=O)C2CCCCN2C(=O)c2ccccc21)N1CCCC1 (stereo unspecified)	none (no result: NR5A2 inv ag, SRC1 inh, Gli-Sufu block, NCOA3 inh)
O=Cc1cn(-c2ccccc2)nc1-c1cccnc1	none | Gli antag conf inactive | SufuKO cytotox inactive | Wnt3a cs inactive
CCCCNC(=S)N(C)/N=C/c1ccc(F)cc1	none
CNc1ccccc1C(C)(C)c1cc(-c2cccc([N+](=O)[O-])c2)no1	none
Cc1ccccc1NC(=O)N(C)[C@H]1C[C@H]2c3[nH]c4c(-c5ccc6c(c5)OCO6)cccc4c3CCN2C[C@H]1[C@H](C)O	none (no result: NR5A2 inv ag, SRC1 inh, Gli-Sufu block, NCOA3 inh)
CCc1nnn2c1Cn1c3ccccc3c(=O)n1[C@@H](C)C2	none (no result: NR5A2 inv ag, SRC1 inh, Gli-Sufu block, NCOA3 inh)
CCCC(=O)Nc1cc(C)c(NC(=O)c2ccccn2)cn1	Gli-Sufu block 59 | Gli antag conf inactive | SufuKO cytotox inactive | Wnt3a cs inactive
O=C(Nc1ccc(NC(=O)c2cc3ccccc3o2)cc1)c1ccc2c(c1)OCCO2	none | Gli antag conf 61 | SufuKO cytotox inactive | Wnt3a cs 88
Cc1cc(/C=N/n2cnnc2)c(C)n1-c1ccc(OCc2ccc(Cl)cc2Cl)cc1	Gli-Sufu block 82 (no result: SRC2 inh, NR2F2 inh) | Gli antag conf 82 | SufuKO cytotox 35 | Wnt3a cs 68
CC[C@@H](C)[C@H](C(CC(=O)N1CCCC1[C@@H](OC)[C@H](C)C(=O)N[C@H](Cc1ccccc1)c1nccs1)OC)N(C)C(=O)[C@H](NC(=O)[C@@H](C(C)C)N(C)C)C(C)C (stereo partly specified)	none | Gli antag conf 70 | SufuKO cytotox 62 | Wnt3a cs 40
S=C(NCc1cccc(Cl)c1)OC1CCC12CCC(c1ccccc1)CC2 (stereo unspecified)	none (no result: NR5A2 inv ag, SRC1 inh, Gli-Sufu block, NCOA3 inh)
COc1cc(NC(=O)c2cccs2)c(C(=O)OCC(=O)c2cc(C)n(-c3ccc(F)cc3)c2C)cc1OC	none
O=C(NN=Cc1c(O)ccc2ccccc12)c1ccc2c(c1)OCO2	none
CCOC(=O)C1CCN(c2cc3c(cc2NC(=O)c2cc(OC)ccc2Br)n(C)c(=O)n3C)CC1	none | Gli antag conf inactive | SufuKO cytotox inactive | Wnt3a cs inactive
Cc1ccc(-c2nn(C)c(=O)c3ccccc23)cc1S(=O)(=O)N1CCOCC1	none | Gli antag conf inactive | SufuKO cytotox inactive | Wnt3a cs inactive
COc1ccc(CNC(=O)CSc2ncn[nH]2)cc1	Gli-Sufu block 87.4 | Gli antag conf inactive | SufuKO cytotox inactive | Wnt3a cs inactive
COC[C@H]1CCCN1c1ccc2c(c1)O[C@H]1CCN(C1)S2(=O)=O	none (no result: NR5A2 inv ag, SRC1 inh, Gli-Sufu block, NCOA3 inh)
c1ccc(Cc2cc(-c3ccccc3)on2)cc1	Gli-Sufu block 96 | Gli antag conf inactive | SufuKO cytotox inactive | Wnt3a cs inactive
CC(C)CCN(C)C1CCN(C(=O)Nc2ccc3c(c2)OCO3)CC1	none (no result: NR5A2 inv ag, SRC1 inh, Gli-Sufu block, NCOA3 inh)
Cc1ccc2cc(F)c(F)c(F)c2n1	none (no result: Gli-Sufu block)
Cc1cc(N2CCCCCC2)nc(-c2ccccc2O)n1	Gli-Sufu block 85 | Gli antag conf inactive | SufuKO cytotox inactive | Wnt3a cs inactive
O=C(Nc1ccc(Cl)c(Cl)c1)C1CCCN(c2nnc(-n3cccc3)s2)C1 (stereo unspecified)	none (no result: NR5A2 inv ag, SRC1 inh, Gli-Sufu block, NCOA3 inh)
Cc1ccc(S(=O)(=O)NCCC2=CCCCC2)cc1C(N)=O	Gli-Sufu block 58.3 | Gli antag conf 47.3 | SufuKO cytotox inactive | Wnt3a cs inactive
Cn1cc(CNCc2ccccc2OCC(O)CN2CCc3ccccc3C2)cn1 (stereo unspecified)	Gli-Sufu block 55 | Gli antag conf inactive | SufuKO cytotox inactive | Wnt3a cs inactive
COc1ccc(N=Nc2ccc(N)nc2N)cc1	none
COc1ccc(S[C@]2(C(=O)N3CCOCC3)CC(=O)N(c3ccsc3)[C@@H]2c2ccc(OC)cc2)cc1	none (no result: NR5A2 inv ag, SRC1 inh, Gli-Sufu block, NCOA3 inh)
